# Structures can show the parent of a compound that is named as a salt. Whole data set: some 2,800 compounds, median “cell viability relative to vehicle” near 0.98, cut for the lowest 2% near 0.45. For the sample, the lowest values were picked, then their nearest neighbours and some compounds at random.
# Test system: NCI-H2228 alectinib-DTP
# Experiment: cell viability relative to vehicle (fraction of vehicle); NCI-H2228 is an ALK-positive lung cancer line and DTP means drug-tolerant persister; higher = less growth inhibition
# Conditions: 100 nM; treatment time 6 days
# Procedure, shortened: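 Each value is viability relative to vehicle-treated cells, measured as ATP with the CellTiter-Glo 3D Cell Viability Assay. Parental NCI-H2228 cells and drug-tolerant persisters (1000 nM targeted drug, 13 days) in 384-well plates received the 3114-agent TargetMol anti-cancer compound library at 100 nM, or DMSO, and were read 6 days later.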
row,SMILES,cell viability
1,CC(C)[C@]12O[C@H]1[C@@H]1O[C@]13[C@]1(O[C@H]1C[C@H]1C4=C(CC[C@@]13C)C(=O)OC4)[C@@H]2O [Triptolide],0.133
2,CCCC(C)(C)c1ccc2c(c1)OC(C)(C)[C@@H]1CC=C(C)C[C@@H]21,0.862
3,Cc1ccc(/N=C/N(C)/C=N/c2ccc(C)cc2C)c(C)c1 [Amitraz],0.902
4,COc1ccc2c(c[n+](C)c3c4cc5c(cc4ccc23)OCO5)c1OC [Chelerythrine],1.03
5,COc1ccc2c(c[n+](C)c3c4cc5c(cc4ccc23)OCO5)c1OC [Chelerythrine chloride],1.04
6,CC(=O)O[C@H]1C(=O)[C@@]2(C)[C@H]([C@H](OC(=O)c3ccccc3)[C@]3(O)C[C@H](O)C(C)=C1C3(C)C)[C@]1(OC(C)=O)CO[C@@H]1C[C@@H]2O [Baccatin III],1
7,C/C(=C\c1csc(C)n1)[C@@H]1C[C@@H]2O[C@@H]2CCC[C@H](C)[C@H](O)[C@@H](C)C(=O)C(C)(C)[C@@H](O)CC(=O)O1 [Epothilone A],0.529
8,C/C(=C\c1csc(C)n1)[C@@H]1C[C@@H]2O[C@]2(C)CCC[C@H](C)[C@H](O)[C@@H](C)C(=O)C(C)(C)[C@@H](O)CC(=O)O1 [Epothilone B],0.433
9,C[C@@H]1C(=O)O[C@H]2[C@H](O)[C@@]34O[C@@H]5OC(=O)[C@H](O)[C@@]56[C@H](C(C)(C)C)[C@H](O)C(OC3=O)[C@]64[C@@]12O (stereo partly specified) [Ginkgolide C],0.969
10,C/C=C/c1cc(OC)c(OC)cc1OC [alpha-Asarone],0.92
11,NC[C@H](CC(=O)O)c1ccc(Cl)cc1 [(R)-baclofen],1.07
12,NCCc1c[nH]c2ccccc12 [Tryptamine],1.12
13,NCCCNCCCN [Bis(3-aminopropyl)amine],0.833
14,CC(=O)O[C@H]1C[C@H](O[C@H]2[C@@H](O)C[C@H](O[C@H]3[C@@H](O)C[C@H](O[C@H]4CC[C@@]5(C)[C@H](CC[C@@H]6[C@@H]5C[C@@H](O)[C@]5(C)[C@@H](C7=CC(=O)OC7)CC[C@]65O)C4)O[C@@H]3C)O[C@@H]2C)O[C@H](C)[C@H]1O[C@@H]1O[C@H](CO)[C@@H](O)[C@H](O)[C@H]1O [Lanatoside C],0.49
15,CO[C@H]1C[C@H](O[C@H]2CC[C@]3(C)[C@H]4CC[C@]5(C)[C@@H](C6=CC(=O)OC6)CC[C@]5(O)[C@@H]4CC[C@]3(O)C2)O[C@H](C)[C@H]1O[C@@H]1O[C@H](CO)[C@@H](O)[C@H](O)[C@H]1O [Periplocin],0.443
16,CCC(C)C(=O)O[C@@H]1[C@@H](OC(C)=O)[C@]2(C)[C@H](C(C)=O)CC[C@@]23O[C@]32CC[C@H]3C[C@@H](O[C@H]4C[C@@H](OC)[C@H](O[C@@H]5O[C@H](C)[C@@H](O)[C@@H](OC)[C@H]5O)[C@@H](C)O4)CC[C@]3(C)[C@@H]12 (stereo partly specified) [Tenacissoside H],1.14
17,NCC(CC(=O)O)c1ccccc1 (stereo unspecified) [Phenibut],1.03
18,COc1ccc2c(c1O)-c1c(OC)c(OC)cc3c1[C@H](C2)N(C)CC3 [(+)-Isocorydine hydrochloride],0.9
19,CCC12C=CCN3CC[C@@]4(c5ccc(OC)cc5N(C)[C@H]4[C@@](O)(C(=O)OC)[C@@H]1OC(C)=O)[C@@H]32 (stereo partly specified) [Vindoline],1.1
20,N#CC(C#N)=Cc1ccc([N+](=O)[O-])c(O)c1,1.05
21,C[C@H]1CCC/C=C/[C@@H]2C[C@H](O)C[C@H]2[C@H](O)/C=C/C(=O)O1 [Brefeldin A],0.0894
22,C[C@H]1C(=O)O[C@@H]2CCN3CC=C(COC(=O)[C@](C)(O)[C@]1(C)O)[C@H]23 [Monocrotaline],0.941
23,C[N+]1([O-])[C@@H]2CC(OC(=O)[C@H](CO)c3ccccc3)C[C@H]1[C@@H]1O[C@@H]12 (stereo partly specified) [Scopolamine N-oxide HBr],1.07
24,C[C@@H]1CCC=C2C(=O)C[C@H]3OOC(C)(C)[C@H]3[C@]21C [Nardosinone],0.941
25,COc1ccc2c(c1)[nH]c1c(C)nccc12 [Harmine],0.801
26,Nc1ncnc2c1ccn2[C@@H]1O[C@H](CO)[C@@H](O)[C@H]1O [Tubercidin],0.389

row,SMILES,cell viability
1,CC(=O)Nc1ccc(OC[C@](C)(O)C(=O)Nc2ccc([N+](=O)[O-])c(C(F)(F)F)c2)cc1 [Andarine],0.917
2,C[C@H](CS(C)(=O)=O)n1ccc2c(C(F)(F)F)c(C#N)ccc21,1.09
3,O=P(O)(NCCCl)NCCCl [Palifosfamide],1.17
4,Cc1c(N[C@@H](c2nnc(-c3ccc(C#N)cc3)o2)[C@H](C)O)ccc(C#N)c1Cl [Testolone],1.21
5,CC(=O)O[C@H]1[C@H]2O[C@]23[C@@H]2CC[C@@H]4C[C@@H](O)CC[C@]4(C)[C@H]2CC[C@]3(C)[C@H]1c1ccc(=O)oc1 [Cinobufagin],0.142
6,C[C@]12CC[C@H](O)C[C@H]1CC[C@@H]1[C@@H]2CC[C@]2(C)[C@@H](c3ccc(=O)oc3)CC[C@]12O [Bufalin],0.101
7,C[C@]12CC[C@H](O)C[C@@H]1CC[C@@H]1[C@@H]2CC[C@]2(C)C(=O)CC[C@@H]12 [Epiandrosterone],0.814
8,C[C@]12CC[C@H](O)C[C@H]1CC[C@@H]1[C@@H]2CC[C@]2(C)[C@@H](c3ccc(=O)oc3)C[C@H]3O[C@]132 [Resibufogenin],1.07
9,C[C@]12CC[C@H](O)C[C@H]1CC[C@@H]1[C@@H]2CC[C@]2(C)[C@@](O)(c3ccoc3)CC[C@]12O [Rostafuroxin],0.988
10,Cc1c(C(=O)Nc2cccc(C(F)(F)F)c2)cc(-c2ccccc2)n1CCCN1CCOCC1,0.946
11,Cc1ccccc1-n1c(Cn2cnc3c(N)ncnc32)nc2cccc(C)c2c1=O,1.07
12,C=C1C2CC3(C1O)C1CC4C5(C)CCC(O)C4(C1N(CC)C5)C3CC2=O (stereo unspecified) [Napellonine],0.931
13,CCO[C@H]1O[C@@H]2O[C@@]3(C)CC[C@H]4[C@H](C)CC[C@@H]([C@H]1C)[C@@]24OO3 [Arteether],0.856
14,CC(=O)OC(C)(C)/C=C/C(=O)[C@](C)(O)[C@H]1[C@H](O)C[C@@]2(C)[C@@H]3CC=C4[C@H](C[C@H](O)C(=O)C4(C)C)[C@]3(C)C(=O)C[C@]12C [Cucurbitacin B],0.146
15,COc1ccc2c(c1OC)CN1CCc3cc4c(cc3C1C2)OCO4 (stereo unspecified) [Tetrahydroberberine THB],1.01
16,CC[C@@]1(O)C(=O)OCc2c1cc1n(c2=O)Cc2cc3ccccc3nc2-1 [(S)-(+)-Camptothecin],0.36
17,CCc1c2c(nc3ccccc13)-c1cc3c(c(=O)n1C2)COC(=O)[C@]3(O)CC [7-Ethylcamptothecin],0.361
18,COc1ccc(/C=C/C=C2C(=O)NC(=O)NC2=O)cc1,0.972
19,N#C/C=C1/C=C[C@@H](O)[C@H](O)[C@H]1O[C@@H]1O[C@H](CO)[C@@H](O)[C@H](O)[C@H]1O [Griffonin],0.984
20,Clc1ccc([C@]23CNC[C@H]2C3)cc1Cl [Amitifadine hydrochloride],1.06
21,CC(=O)O[C@H]1CC[C@H]2[C@@H]3CCC4=CC(=O)CCC4=C3C=C[C@]12C [Trenbolone acetate],1.15
22,N#C[C@H](O[C@@H]1O[C@H](CO[C@@H]2O[C@H](CO)[C@@H](O)[C@H](O)[C@H]2O)[C@@H](O)[C@H](O)[C@H]1O)c1ccccc1 [Amygdalin],0.879
23,N#Cc1nn(-c2c(Cl)cc(C(F)(F)F)cc2Cl)c(N)c1[S+]([O-])C(F)(F)F (stereo unspecified) [Fipronil],0.905
24,CC1=C[C@H]2[C@@]3(O)[C@H](C)[C@@H](O)[C@]4(O)[C@H]([C@@H]3C=C(CO)C[C@]2(O)C1=O)C4(C)C [Phorbol],0.999
25,O=C(/C=C/c1ccccc1)OC[C@H]1O[C@@H](O[C@@H]2OC=C[C@H]3[C@H](O)[C@@H]4O[C@]4(CO)[C@@H]23)[C@H](O)[C@@H](O)[C@@H]1O [Picroside I],1.06

# Reference: the supplement of paper PMC10600219
